Test results published in PubChem BioAssay (EPA / NIEHS).
Several values for one entry are separate records, joined by “and”; a condition that tells them apart may be missing. Equal values may be shown once. Results filed as inconclusive are left out. Activity calls are given as the source filed them. How the source made its calls, unless noted: active means hit-call score of the fitted dose curve at least 0.9, where 1 is the maximum; inconclusive means response in the unintended direction; inactive means score below 0.9.

Experiments:
[1] = Tanguay_ZF_120hpf_TRUN_legacy: (Legacy) Oregon State University Tanguay Lab 120 Hour Post-fertilization zebrafish Assay for Truncated Body (AID 2283655)
Method in brief: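 Truncated body is recorded as a binary endpoint at 120 hpf by brightfield imaging of wild-type 5D larvae. Exposure runs statically from 6 hpf at 28C with 0.64% DMSO; embryos dying earlier are not scored.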

[2] = Tanguay_ZF_120hpf_TR_legacy: (Legacy) Oregon State University Tanguay Lab 120 Hour Post-fertilization zebrafish Assay for Touch Response (AID 2283667)
Method in brief: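 5D WT embryos; static exposure to 120 hpf, 28C, sealed/dark; DMSO 0.64% v/v final. TR scored present/absent; dead embryos excluded. Pos ctrl 5uM trimethyltin chloride.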

[3] = test system: Thyroperoxidase (TPO), gene 54314; test: CCTE_Simmons_AUR_rTPO: CCTE's Amplex UltraRed Assay for Thyroperoxidase (TPO) Inhibition, Simmons Lab (AID 2283662);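 on AC50: potency for loss of signal meaning inhibition of peroxidase activity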
Method in brief: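 Cell-free peroxidase activity assay using rat thyroid gland microsomes with excess H2O2 (300 uM) and 25 uM Amplex UltraRed. Compounds tested from 5 nM to 87.5 uM; fluorescence measured after 30 min at 37C, analysed relative to DMSO baseline.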

[4] = CCTE_Simmons_CellTiterGLO_HEK293T: Viability Assessment in CCTE's Assays for Thyroperoxidase (TPO) Inhibition, Simmons Lab (AID 2283665);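 on AC50: cells exposed to compound for 24 h before readout; actives reduce ATP signal below DMSO vehicle meaning cytotoxicity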
Method in brief: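 HEK293T, 10 000 cells/well, DMEM + 1% FBS; 8-pt titration 5 nM–87.5 uM [final], 0.5% DMSO; 24 hr, 37C, 5% CO2; CellTiter-Glo luminescence; n=3 biological replicates.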

[5] = CCTE_Padilla_ZF_144hpf_TERATOSCORE: (Legacy) CCTE's 144 Hour Post-fertilization zebrafish Assay Teratoscore, Padilla Lab (AID 2283679; active means hit-call score of the fitted dose curve at least 0.9, where 1 is the maximum; inactive means score below 0.9;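 on AC50: zebrafish embryos with chorions exposed by immersion from 6-8 hpf to 5 dpf with daily renewal; teratogenicity score from eye scoring of death hatching and malformations at 144 hpf; higher score means more developmental defects relative to DMSO baseline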)
Method in brief: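 Larvae scored by eye at 144 hpf for death, hatching and malformations after a day in clean Hanks'. Before that, daily-renewed exposure at 80 uM (0.4% DMSO, 26C) from roughly 6-8 hpf through 5 dpf, 4 embryos per chemical.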

[6] = STM_H9_CystineISnorm_perc: Stemina devTOX quickPredict H9 human embryonic stem cell (hESC)-based Assay for Cystine (CYSS) Metabolite Biomarker, Normalized (AID 2283713; active means hit-call score of the fitted dose curve at least 0.9, where 1 is the maximum; inactive means score below 0.9)
Method in brief: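 H9 hESC, pluripotent; compound 72h, re-dosed q24h with medium change. Last-24h medium → 40% acetonitrile deproteinization → UPLC-HRMS. CYSS area / C13-CYSS standard, then % of 0.1% DMSO median.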

[7] = read-out: solute carrier (SLC10A1), SLC10A1 (gene 6554); test: LTEA_HepaRG_SLC10A1: Life Technologies and Expression Analysis (LTEA) Assay for solute carrier (SLC10A1) using HepaRG (AID 2283657; active means hit-call score of the fitted dose curve at least 0.9, where 1 is the maximum; inactive means score below 0.9); details: mRNA level, 48 h; actives raise or lower the signal
Method in brief: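 Transcript levels were measured by qRT-PCR after human HepaRG cells received test chemical for 48 hours, up to 100 uM in half-log dilutions. Values come from bidirectional concentration-response fitting relative to 0.5% DMSO vehicle.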

[8] = read-out: matrix metalloproteinase-1 (MMP1), MMP1 (gene 4312); test: LTEA_HepaRG_MMP1: Life Technologies and Expression Analysis (LTEA) Assay for matrix metalloproteinase-1 (MMP1) using HepaRG (AID 2283658; active means hit-call score of the fitted dose curve at least 0.9, where 1 is the maximum; inactive means score below 0.9); details: mRNA level, 48 h; actives raise or lower the signal
Method in brief: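 HepaRG, ~100,000 cells/well, 48 h pre-culture; serum-free induction medium; test chemical 8 conc (max 100 uM, half-log), duplicate, 48 h; 0.5% DMSO; qRT-PCR MMP1, housekeeping-normalized; gain/loss fit vs DMSO.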

[9] = read-out: Cytochrome P450 (CYP24A1_1), CYP24A1 (gene 1591); test: LTEA_HepaRG_CYP24A1_1: Life Technologies and Expression Analysis (LTEA) Assay for Cytochrome P450 (CYP24A1_1) using HepaRG (AID 2283671; active means hit-call score of the fitted dose curve at least 0.9, where 1 is the maximum; inactive means score below 0.9); details: mRNA level, 48 h; actives raise or lower the signal
Method in brief: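 In this test, gene induction or suppression of CYP24A1 in human HepaRG liver cells is measured by qRT-PCR after 48 h chemical treatment (eight concentrations, maximum 100 uM). Values are fitted bidirectionally relative to DMSO.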

[10] = Tanguay_ZF_120hpf_NC_legacy: (Legacy) Oregon State University Tanguay Lab 120 Hour Post-fertilization zebrafish Assay for Notochord and Tail Malformation (AID 2283656)
Method in brief: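 Dechorionated Tropical 5D wild-type zebrafish embryos, one per well from 6 hpf, statically exposed to 120 hpf at 28C in 0.64% DMSO final. Notochord distortion scored present/absent by brightfield; dead embryos excluded.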

COC(=O)CCCCC(=O)OC
outcome [1]: inactive
outcome [2]: inactive

CCN(CC)CCNc1ccc(CNC=O)c2sc3ccc(OC)cc3c(=O)c12
outcome [1]: inactive
AC50 [3]: 24.9 µM (active)
AC50 [4]: 22.1 µM (active)
outcome [2]: inactive
AC50 [5]: 57.8 µM (active)
AC50 [6]: 2.53 µM (active)

CN1CCN(c2ccccc2/C=C2\SCCN(c3ccc(Cl)c(Cl)c3)C2=O)CC1
outcome [1]: inactive
outcome [3]: inactive
AC50 [4]: 9.55 µM (active)
AC50 [5]: 5.38 µM (active)
AC50 [6]: 7.81 µM (active)

Cc1oc(-c2ccccc2)nc1CCOc1ccc(C[C@H](Nc2ccccc2C(=O)c2ccccc2)C(=O)O)cc1
outcome [1]: inactive
AC50 [3]: 27.5 µM (active)
AC50 [4]: 12.1 µM (active)
outcome [2]: inactive
AC50 [5]: 5.11 µM (active)

CC(C)(C)c1cc(C(C)(C)C)c(O)c(C(C)(C)C)c1
outcome [1]: inactive
outcome [7]: inactive
outcome [8]: inactive
AC50 [3]: 2.65 µM (active)
AC50 [4]: 9.06 µM (active)
outcome [2]: inactive
outcome [9]: inactive
AC50 [5]: 7.36 µM (active)

Oc1cc2ccccc2c2ccccc12
AC50 [1]: 38.3 µM (active)
AC50 [3]: 1.72 µM (active)
AC50 [4]: 1.4 µM (active)
AC50 [2]: 38.8 µM (active)
AC50 [5]: 4.98 µM (active)

C#C[C@]1(O)CC[C@H]2[C@@H]3CCC4=CC(=O)CC[C@@H]4[C@H]3CC[C@@]21C
outcome [1]: inactive
AC50 [7]: 9.92 µM (active)
outcome [8]: inactive
AC50 [3]: 64.9 µM (active)
AC50 [4]: 66 µM (active)
outcome [2]: inactive
outcome [9]: inactive
AC50 [5]: 16.1 µM (active)
AC50 [6]: 79.8 µM (active)

O=c1c(-c2ccc(O)cc2)coc2cc(O)ccc12
outcome [1]: inactive
AC50 [3]: 9.2 µM (active)
AC50 [4]: 0.393 µM (active)
outcome [2]: inactive
outcome [5]: inactive

NC(=O)N1C(=O)C(C(=O)c2cc(Cl)cs2)c2cc(F)c(Cl)cc21 (configuration not stated)
outcome [1]: inactive
outcome [10]: inactive
outcome [2]: inactive
AC50 [5]: 4.57 µM (active)

CCC(=C(c1ccc(O)cc1)c1ccc(OCCN(C)C)cc1)c1ccccc1
outcome [1]: inactive
AC50 [3]: 9.22 µM (active) and 8.64 µM (active)
AC50 [4]: 8.78 µM (active) and 3.78 µM (active)
outcome [2]: inactive
AC50 [5]: 7.87 µM (active)

CCCCC(CC)COC(=O)CCCCC(=O)OCC(CC)CCCC (configuration not stated)
outcome [1]: inactive
outcome [10]: inactive
outcome [2]: inactive
outcome [5]: inactive

O=C(O)c1ccccc1C(c1ccc(O)cc1)c1ccc(O)cc1
outcome [1]: inactive
AC50 [3]: 4.26 µM (active)
outcome [4]: inactive
outcome [2]: inactive
outcome [5]: inactive

N#C[C@@H]1CC(F)(F)CN1C(=O)CNC1CC2CCC(C1)N2c1ncccn1 (some centres not stated)
outcome [1]: inactive
AC50 [3]: 36.6 µM (active)
outcome [4]: inactive
outcome [6]: inactive

CCCCCCCCCCCCN1CCCC1=O
AC50 [1]: 34.7 µM (active)
AC50 [3]: 17.4 µM (active)
AC50 [4]: 14.9 µM (active)
outcome [2]: inactive
AC50 [5]: 8.11 µM (active)

CC[C@H](c1ccc(O)cc1)[C@@H](CC)c1ccc(O)cc1
outcome [1]: inactive
AC50 [3]: 4.36 µM (active)
AC50 [4]: 2.25 µM (active)
outcome [2]: inactive
AC50 [5]: 14.9 µM (active)

CCC(C)(C)C1CCC(O)CC1 (configuration not stated)
outcome [1]: inactive
outcome [10]: inactive
outcome [2]: inactive
outcome [5]: inactive

CC(=O)CC(C)(C)O
outcome [1]: inactive
outcome [10]: inactive
outcome [2]: inactive
outcome [5]: inactive

CC1=C(/C=C/C(C)=C/C=C/C(C)=C/C(=O)O)C(C)(C)CCC1
AC50 [1]: 0.168 µM (active)
AC50 [3]: 25 µM (active)
AC50 [2]: 0.0914 µM (active)
AC50 [5]: 0.0081 µM (active)
AC50 [6]: 0.00844 µM (active)

Nc1cccc2c(N)cccc12
outcome [1]: inactive
AC50 [3]: 2.06 µM (active)
AC50 [4]: 30.1 µM (active)
outcome [2]: inactive
AC50 [5]: 48.9 µM (active)
outcome [6]: inactive

O=C(OCCOCCOC(=O)c1ccccc1)c1ccccc1
outcome [1]: inactive
outcome [7]: inactive
outcome [8]: inactive
outcome [2]: inactive
outcome [9]: inactive
AC50 [5]: 1.74 µM (active)
outcome [6]: inactive

OCCC(F)(F)C(F)(F)C(F)(F)C(F)(F)C(F)(F)C(F)(F)F
outcome [1]: inactive
outcome [2]: inactive
outcome [5]: inactive

CCCCCCCCCCCCCCCS(=O)(=O)Oc1ccccc1
outcome [1]: inactive
outcome [2]: inactive

c1ccc2c(c1)ccc1ccccc12
outcome [1]: inactive
outcome [2]: inactive
outcome [5]: inactive
AC50 [6]: 80.3 µM (active)

CCCCCCCCOC(=O)CCCCCCCCC(=O)OCCCCCCCC
outcome [1]: inactive
outcome [2]: inactive
outcome [5]: inactive

Cc1cc(C)c(O)c(C)c1
AC50 [3]: 5.53 µM (active)
outcome [4]: inactive
outcome [2]: inactive

CC(C)(C)c1cccc(C(C)(C)C)c1O
AC50 [3]: 2.68 µM (active)
AC50 [4]: 10.2 µM (active)
AC50 [5]: 97.8 µM (active)

Cc1cc(CCN2CCN(c3nsc4ccccc34)CC2)cc2c1NC(=O)CC2(C)C
AC50 [1]: 3.08 µM (active)
AC50 [2]: 6.3 µM (active)
AC50 [5]: 1.64 µM (active)
AC50 [6]: 8.41 µM (active)

CC(C)(C)CC(C)(C)c1ccc(O)c(-n2nc3ccccc3n2)c1
outcome [1]: inactive
outcome [2]: inactive

COCC(C)OCC(C)O (configuration not stated)
outcome [2]: inactive

c1ccc2c(c1)Cc1ccccc1-2
outcome [2]: inactive

CCc1ccc(CCOc2ccc(CC3SC(=O)NC3=O)cc2)nc1 (configuration not stated)
outcome [1]: inactive
outcome [2]: inactive
AC50 [6]: 88.9 µM (active)

CCCCCCCCC(=O)O
outcome [1]: inactive
outcome [2]: inactive

CCc1nn(C2CCCCC2)c2cc(C3(C#N)CCC(C(=O)O)CC3)ccc12 (configuration not stated)
AC50 [1]: 0.171 µM (active)
AC50 [2]: 2.48 µM (active)
AC50 [5]: 0.263 µM (active)

CC[C@H](C)[C@@H](C(=O)O)n1sc2ccccc2c1=O
outcome [1]: inactive
outcome [2]: inactive

CCCCCCCCCCCCCC[N+](C)(C)C
AC50 [3]: 38.4 µM (active)
AC50 [4]: 13.7 µM (active)

CCCOC(=O)c1ccc(O)cc1
AC50 [1]: 32.9 µM (active)
AC50 [2]: 41.5 µM (active)
AC50 [5]: 14.9 µM (active)

CN(C)C=O
outcome [1]: inactive
outcome [2]: inactive
outcome [6]: inactive

CC(C)CCCCCCOC(=O)CCCCC(=O)OCCCCCCC(C)C
outcome [1]: inactive
outcome [2]: inactive

CCCCC(CC)COC(=O)CCCCC(=O)OCc1ccccc1 (configuration not stated)
outcome [1]: inactive
outcome [2]: inactive

CN1CCC[C@H]1c1cccnc1
outcome [1]: inactive
outcome [2]: inactive
outcome [6]: inactive

OCCC(F)(F)C(F)(F)C(F)(F)C(F)(F)C(F)(F)C(F)(F)C(F)(F)C(F)(F)F
outcome [1]: inactive
outcome [2]: inactive
outcome [5]: inactive

Oc1cccc(O)c1
outcome [10]: inactive
AC50 [3]: 0.0137 µM (active)
outcome [4]: inactive

CC(=O)NC1(c2cccc(F)c2)CCN(CC[C@@]2(c3ccc(Cl)c(Cl)c3)CN(c3ccccc3)C(=O)CO2)CC1
outcome [1]: inactive
outcome [2]: inactive

OC1CCCCC1
outcome [1]: inactive
outcome [2]: inactive
outcome [5]: inactive

CCCCOCCO
outcome [10]: inactive
outcome [5]: inactive

OC1CCC(C2CCCCC2)CC1 (configuration not stated)
outcome [1]: inactive
outcome [2]: inactive
AC50 [5]: 87.6 µM (active)

COCC(C)O (configuration not stated)
outcome [1]: inactive
outcome [2]: inactive
outcome [5]: inactive

CCCOc1sc(C(=O)N2CCC(c3cc(CN)ccc3F)CC2)c(C)c1Br
outcome [1]: inactive
AC50 [5]: 57.5 µM (active)

C[C@@H]1C[C@H]2[C@@H]3CCC4=CC(=O)C=C[C@]4(C)[C@@]3(F)[C@@H](O)C[C@]2(C)[C@@]1(O)C(=O)COP(=O)(O)O
outcome [1]: inactive
outcome [2]: inactive
outcome [5]: inactive
outcome [6]: inactive

O=[N+]([O-])c1ccc(O)cc1
outcome [1]: inactive
outcome [2]: inactive
AC50 [5]: 64.4 µM (active) and 59 µM (active)

CC#C[C@]1(O)CC[C@H]2[C@@H]3CCC4=CC(=O)CCC4=C3[C@@H](c3ccc(N(C)C)cc3)C[C@@]21C
AC50 [3]: 4.74 µM (active)
AC50 [4]: 17.7 µM (active)
AC50 [2]: 11.7 µM (active)
AC50 [5]: 14.5 µM (active)

CCCCCCC(=O)O
outcome [2]: inactive
